Screens as filed in PubChem BioAssay.
UBC9 SUMO inh: inhibitors of human SUMOylation (UBC9) | AID 2006 | P63279 | inhibition, % at 35 µM | HTRF SUMOylation assay, SAE1/SAE2 + UBC9, in vitro | actives 0.36% (n = 290,000); in the data active means inhibition above about 50%, passing the limit was not always enough
UBC13 inh: inhibitors of human UBC13 polyubiquitin chain formation. inhibition, % at 20 µM. P61088. TR-FRET. actives 0.47% (n = 330,000); in the data active means inhibition above about 45%, passing the limit was not always enough
Target sequence (P61088 whole entry, looked up): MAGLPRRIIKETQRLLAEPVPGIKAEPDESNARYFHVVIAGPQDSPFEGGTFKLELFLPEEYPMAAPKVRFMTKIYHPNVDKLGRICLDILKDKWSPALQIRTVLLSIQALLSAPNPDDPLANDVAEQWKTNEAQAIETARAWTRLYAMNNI
sPLA2-III inh: Blocks human group III sPLA2 activity | Q9NZ20 | QFRET BODIPY PC-A2 liposome hydrolysis, fluorescence | inhibition, % at 12.2 µM | actives 0.56% (n = 370,000);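 active means inhibition above mean plus 3 SD of compounds lying within the high and low control bounds, cut at about 19% in these data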;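 further: 0% = median of test compound wells and 100% = no enzyme DMSO wells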
Target sequence (Q9NZ20 whole entry, looked up): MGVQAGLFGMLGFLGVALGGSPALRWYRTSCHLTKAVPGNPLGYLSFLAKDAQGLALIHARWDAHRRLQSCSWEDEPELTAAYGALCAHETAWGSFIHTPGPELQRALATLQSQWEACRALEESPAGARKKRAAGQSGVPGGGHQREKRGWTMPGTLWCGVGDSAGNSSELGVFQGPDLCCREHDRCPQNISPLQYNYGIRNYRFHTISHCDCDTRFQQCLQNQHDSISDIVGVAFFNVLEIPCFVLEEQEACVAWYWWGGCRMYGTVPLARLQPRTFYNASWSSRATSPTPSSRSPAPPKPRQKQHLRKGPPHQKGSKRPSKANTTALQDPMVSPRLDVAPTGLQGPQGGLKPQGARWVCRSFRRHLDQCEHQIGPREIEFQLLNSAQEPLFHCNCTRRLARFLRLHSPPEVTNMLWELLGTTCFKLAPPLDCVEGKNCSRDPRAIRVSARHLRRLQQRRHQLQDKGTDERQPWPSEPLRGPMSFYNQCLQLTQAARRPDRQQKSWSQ
NR3A LBD binder: modulators (binders) of human NR3A ligand-binding domain. Tm shift relative to glycine control, % at 25 µM. AID 1259313. NR3A LBD differential scanning fluorimetry, Tm shift; 0% = protein alone, 100% = glycine-bound protein. actives 2.5% (n = 340,000);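 active means melting temperature shift of at least 10% of the positive control shift, at one fixed dose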
hGIII sPLA2 conf: human GIII-sPLA2 inhibition, confirmation; shares compounds with sPLA2-III inh; recombinant hGIII-sPLA2, BODIPY PC-A2 QFRET fluorescence; inhibition, % at 12.2 µM; actives 34% (n = 2,000);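 active means mean inhibition across triplicates above the hit cutoff set in the earlier primary screen, cut at about 19% in these data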;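 further: 0% = enzyme with DMSO and 100% = DMSO wells lacking enzyme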
535nm interf: counter-screen for HGIII-sPLA2 inhibitors: 535nm fluorescence interference | inhibition, % at 12.2 µM | BODIPY FL product fluorescence interference, QFRET | shares compounds with sPLA2-III inh | AID 743282 | actives 8.5% (n = 2,000);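 active means average inhibition above the solvent-only control mean plus 3 SD, cut at about 6% in these data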;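 further: 0% = DMSO with substrate plus product and 100% = DMSO with substrate alone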
535nm interf DR: interferes with 535nm fluorescence in dose response counter-screen; shares compounds with sPLA2-III inh; BODIPY FL product fluorescence interference, cell-free; IC50, µM; 240 tested, under 10 active; AID 743455;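 active means IC50 at or below 10 µM; inactive means IC50 above 10 µM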
* marks the source's active call; other numbers are inactive results; · = no result shown. In the library only some 3.3% were active in any assay of this set; here they are far more common.

SMILES | UBC9 SUMO inh | UBC13 inh | sPLA2-III inh | NR3A LBD binder | hGIII sPLA2 conf | 535nm interf | others
C[C@H](O)[C@@H]1CN2CCc3ccc(-c4ccc5c(c4)OCO5)cc3[C@@H]2C[C@@H]1N(C)CC1CCCCC1 | · | · | -4 | · | · | ·
CCOc1cc(/C=C2/C(=O)ON=C2C)ccc1OCc1ccc(F)cc1 | -12 | -13 | -5 | 2 | · | ·
CCC(=O)NC(c1ccc(C)cc1)c1ccc2cccnc2c1O (stereo not given) | 5 | -21 | 21* | -1 | 16 | -12
O=C(Nc1nc(-c2ccccn2)cs1)c1cc(Cl)ccc1[N+](=O)[O-] | -69 | -36 | 9 | -4 | · | ·
CCn1c(-c2csc(C(C)C)c2)n[nH]c1=S | 14 | -1 | 22* | -4 | 29* | 2 | 535nm interf DR=>122
Cc1cc(C)cc(-c2c(C(=O)c3ccccc3)[nH]c(N)c2C(=O)NCCc2c[nH]c3ccccc23)c1 | · | · | -54 | · | · | ·
CCN(CC)c1ccc(C(=C2C=CC(=[N+](CC)CC)C=C2)c2ccccc2)cc1 | · | · | 63* | -88 | 75* | -16
Cc1nc2ccc(NC(=O)c3cc(F)cc(F)c3)cc2c(=O)[nH]1 | · | · | 5 | · | · | ·
CCOc1ccc(-c2c(C(=O)N/N=C/c3cccs3)nnn2-c2nonc2N)cc1 | · | -9 | -10 | 4 | · | ·
CCc1cc(C(=O)Nc2nc(-c3ccccn3)cs2)sc1C | · | -30 | 21* | 0 | 25* | 3
CCOc1ccc2nc(Cl)c(C3CC(c4ccco4)=NN3S(=O)(=O)c3ccccc3)cc2c1 (stereo not given) | -5 | -10 | 29* | 0 | 2 | -13
CCCC(=O)NC(c1ccc(N(C)C)cc1)c1ccc2cccnc2c1O (stereo not given) | -9 | -12 | 23* | 0 | 25* | -5
CCCCn1nnc(NC(=S)NC(=O)c2cccs2)n1 | -2 | -14 | 23* | 0 | 11 | -5
O=C(CN1CCN(c2nc(-c3ccccc3)cs2)CC1)Nc1ccc(F)cc1F | · | · | -3 | · | · | ·
COC(=O)[C@H](C(C)C)N(Cc1cn(CC2CCCCC2)nn1)S(=O)(=O)c1ccc(F)cc1Br | · | · | 5 | · | · | ·
S=C(NCc1ccccc1)Nc1ccc2cn[nH]c2c1 | 23 | -3 | 8 | -12 | · | ·
C#CCOCCOCCOCCNc1nc(N2CCN(C(=O)[C@H](CCCCN)n3cc([C@@H](N)CC(C)C)nn3)CC2)nc(N2CCN(C(=O)[C@H](Cc3ccc(O)cc3)n3cc([C@@H](N)CC(C)C)nn3)CC2)n1 | 5 | 37 | · | 6 | · | ·
Cc1c[nH]c2cccc(-c3ccccc3)c12 | · | · | 6 | · | · | ·
CSc1ccc(C=NNc2ccc(S(=O)(=O)Nc3ccccc3C(=O)O)cc2[N+](=O)[O-])cc1 | · | -96 | 3 | 9 | · | ·
S=c1[nH]nc(-c2ccc3c(c2)OCO3)n1-c1ccccc1 | -4 | 12 | 25* | 3 | 23* | -2
N#CCC[C@H]1CC[C@]2(CCCN(c3ccccc3)C2)O1 | · | · | 0 | · | · | ·
Cc1ccc(-c2cc(C(=O)NN=Cc3ccc(N(C)C)cc3)[nH]n2)cc1C | · | · | 2 | · | · | ·
COc1ccccc1C(=O)O/N=C(\N)c1ccc(Cl)cc1 | -31 | 1 | -2 | -15 | · | ·
C=CCS/C(N)=N\N=C\c1c(O)ccc2ccccc12 | 0 | 18 | 20* | -8 | 29* | 2 | 535nm interf DR=>122
O=[N+]([O-])c1ccccc1N/N=C/c1cccc(O)c1O | 18 | -33 | 6 | 0 | · | ·
SMILES | UBC9 SUMO inh | UBC13 inh | sPLA2-III inh | NR3A LBD binder | hGIII sPLA2 conf | 535nm interf | others
O=C(Nc1ccccc1)C1CCCN1S(=O)(=O)c1cccs1 (stereo not given) | · | 2 | 1 | 0 | · | ·
Cc1nn(-c2ccccc2)c2sc(C(=O)NC3CCCc4ccccc43)cc12 (stereo not given) | · | · | 5 | · | · | ·
Cc1ccc(-c2nnc(SCC(=O)NNC(=S)Nc3ccccc3)n2C2CCCCC2)cc1 | · | · | 28* | · | 33* | -9 | 535nm interf DR=>122
Cc1ccc(-n2c(C)nn(Cc3ccc([N+](=O)[O-])cc3)c2=O)cc1 | 9 | -5 | -2 | -2 | · | ·
COc1cc(OC)nc(NC(=O)C(C)C)n1 | -10 | -4 | 20* | -1 | 3 | 0
C=CCn1c(=S)[nH]c2ccc(Br)cc2c1=O | 1 | -4 | 20* | -6 | 21* | 2
Cc1c(NC(=S)NC(=O)c2ccc(-c3ccc(Cl)cc3)o2)cccc1C(=O)O | 21 | -9 | 0 | 6 | · | ·
N#Cc1ccc(/C=C2\CC3(OC(=O)c4ccco4)CCCN2C3)cc1 (stereo not given) | · | · | 2 | · | · | ·
Cc1ccc(NC(=O)c2ccc(S(=O)(=O)N3CCOCC3)cc2)cc1 | -1 | 3 | 2 | 1 | · | ·
CCOC(=O)CC[C@H]1CC[C@]2(CCCN(C(=O)C(C)(C)C)C2)O1 | · | · | 1 | · | · | ·
COc1ccc2c(c1)CN1C(=O)N(CCc3ccccc3)S(=O)(=O)CC21 (stereo not given) | · | · | -2 | · | · | ·
CCc1ccc(Nc2nc(N)nc(CSc3nc4ccccc4s3)n2)cc1 | -43 | 7 | 24* | 7 | -3 | 0
COc1ccc2[nH]c(N=Nc3ccccc3C)c(O)c2c1 | 7 | -28 | 25* | -4 | 10 | 2
COc1ccc(N2CCN(C(=S)NC(=O)c3cccs3)CC2)c([N+](=O)[O-])c1 | 17 | -8 | 26* | -3 | 28* | 2
Cc1ccc(S(=O)(=O)NCC(C)n2cncn2)cc1C (stereo not given) | 4 | -1 | 20* | 1 | -3 | 1
CCOC(=O)c1cnn(-c2ccccc2)c1NC(=O)CN1CCCCC1 | -6 | 7 | 21* | -1 | -1 | -7
CCOC(=O)c1c(C)n(-c2ccc(C)cc2)c2c(CC(C)=O)c(Br)c(OC)c(O)c12 | 9 | -6 | 10 | -6 | · | ·
O=C(CCCN1C(=O)/C(=C\c2cccs2)SC1=S)Nc1cccc(C(=O)O)c1 | 16 | -8 | 0 | -10 | · | ·
S=c1[nH]nc(-c2ccc(Cl)cc2)n1/N=C/C=C/c1ccco1 | · | 15 | 25* | 0 | 30* | 3
O=S(=O)(c1ccc(-c2n[nH]c(=S)o2)cc1)N1CCCC1 | 4 | 2 | 21* | 2 | 18 | -3
CCN(CC)S(=O)(=O)c1ccc(C(=O)Oc2coc(CSc3nc(C)cc(C)n3)cc2=O)cc1 | 8 | -4 | 21* | 1 | -29 | -29
Cc1ccc2c(c1)c1c(n2CC(O)CNC2CCCC2)CCCC1 (stereo not given) | 20 | 16 | 20* | 0 | 6 | -29
O=C(OCCC12CC3CC(CC(C3)C1)C2)c1ccc(NCc2cc(O)ccc2O)cc1 | · | · | 21* | 27* | 21* | 13*
O=C(Nc1ccn(CCCNCc2ccccn2)c(=O)n1)OCc1ccccc1 | · | · | 21* | 2 | 6 | -16
COC(=O)[C@]12C[C@H](CC(=O)N3CCCCC3)C(=O)N(CCc3ccc(OC)c(OC)c3)C1=C[C@H](C(C)C)O[C@@H]2C1CC1 | · | · | -5 | · | · | ·
COc1ccc(-c2cc3c(=O)n(CC(=O)NCCCN4CCN(Cc5ccccc5)CC4)ncn3n2)cc1 | · | 5 | -6 | 5 | · | ·
O=C(O)CCCCCn1c(SCC(=O)c2ccc(O)c(O)c2)nc2ccsc2c1=O | 16 | 2 | -12 | 2 | · | ·
